Rce1 inh – blocks yeast Ras-converting enzyme. Q03530. yeast membranes, quenched prenylated peptide cleavage fluorescence. calls only. 290,000 tested, 0.27% active. AID 2563;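 active = fall in fluorescence gain of 50% or more versus controls, with final raw signal at or below 3038400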
FID counter – displaces DNA intercalator in HCV helicase counter-screen; inhibition, % at 7.9 µM; AID 1845; 290,000 tested, 0.17% active; DNA fluorescent intercalator displacement, fluorescence; in the data active = inhibition above about 37%;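 also: higher means more ethidium bromide displaced from hairpin DNA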
Kir21 block – blocks the mouse Kir2.1 inward-rectifier potassium channel | HEK293-Kir2.1, FluxOR thallium flux fluorescence; hits give low values | 310,000 tested, 0.85% active | B-score at 10 µM | P35561;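 active = fluorescence ratio B-score at or below minus 3 SD of library scores, with starting-brightness B-score within 2 SD, cut at about -4.2 in these data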;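 also: channel flux triggered by added potassium and thallium sulfate stimulus; B-score of peak minus minimum fluorescence over baseline after thallium stimulus; more negative B-score means stronger Kir2.1 block with less thallium influx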
Target sequence (P35561 whole entry, looked up): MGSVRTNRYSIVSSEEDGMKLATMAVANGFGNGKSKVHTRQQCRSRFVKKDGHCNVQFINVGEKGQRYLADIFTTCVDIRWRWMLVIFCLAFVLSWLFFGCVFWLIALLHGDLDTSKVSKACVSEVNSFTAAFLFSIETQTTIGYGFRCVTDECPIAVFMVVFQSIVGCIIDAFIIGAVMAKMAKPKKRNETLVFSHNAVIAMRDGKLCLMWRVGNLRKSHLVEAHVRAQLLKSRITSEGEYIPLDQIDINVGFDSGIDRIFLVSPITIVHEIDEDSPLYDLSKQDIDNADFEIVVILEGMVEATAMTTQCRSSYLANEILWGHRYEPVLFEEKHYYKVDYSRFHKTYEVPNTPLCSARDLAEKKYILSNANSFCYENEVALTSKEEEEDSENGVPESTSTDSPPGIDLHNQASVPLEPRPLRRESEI
PfM18AAP inh – blocks P. falciparum M18 aspartyl aminopeptidase | recombinant PfM18AAP, H-Glu-NHMec fluorogenic cleavage | inhibition, % at 7.35 µM | 290,000 tested, 1.2% active | AID 1822;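 active = inhibition above the campaign mean inhibition over all tested compounds plus 3 SD, cut at about 28% in these data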
Each line names hits and unclear results; the compound was inactive in the other large screens. This is a sample that favours compounds with a hit; in the whole collection about 2.3% have one here.

C#Cc1cccc(C(=O)N2CCCC(C(=O)c3ccc(OC)cc3C)C2)c1 (configuration not stated)	Kir21 block -4.33
CCOc1cc(CNCC(C)C)cc(Cl)c1OCc1ccccc1	Kir21 block -14
O=C(COc1ccccc1Cl)NC1CC1	none
COc1cc(/C=C/C(=O)OC(C)C(=O)NC2CCCCC2C)cc(Cl)c1OC (configuration not stated)	none (no result: FID counter, PfM18AAP inh)
N=c1c2c(-c3ccccc3)c(-c3ccccc3)n(Cc3ccco3)c2ncn1CCCO	Kir21 block -5.5
O=C(CNCCC1=CCCCC1)Nc1ccc(N2CCCCCC2)cc1	Kir21 block -5.6 (no result: Rce1 inh)
CCOc1ccc(C(=O)NCC(=O)NC(C)CCc2ccccc2)cc1OCC (configuration not stated)	none
COCCOC(=O)/C(=C\c1cc(C(C)(C)C)c(O)c(C(C)(C)C)c1)C(C)=O	Kir21 block -5.4
COc1ccc(NC(=O)CSc2c3c(nc4ccccc24)CCCC3)c(OC)c1	Kir21 block -4.7
CCOc1ccc(C(=S)N2CCCC2)cc1	none
CCOc1ccc(C2C3=C(CCCC3=O)Nc3ccc4ncccc4c32)cc1 (configuration not stated)	none
Cc1ccc(-n2c(C)cc(C(=O)COc3c(CO)cc(F)cc3CO)c2C)cc1C	Kir21 block -7.68
Cc1onc(-c2ccccc2)c1CNS(=O)(=O)c1ccccc1[N+](=O)[O-]	Kir21 block -6.9
COc1ccc(N2CCc3c(C)nc4c(OC)cc(OC)cc4c32)cc1	Kir21 block -4.7
CCC1Oc2ccc(C)cc2N(CC(=O)NCC2CCCO2)C1=O (configuration not stated)	none
COc1ccccc1NS(=O)(=O)c1cc(Cl)ccc1OC	Kir21 block -4.84
CCCCCCCOC(=O)C[N+](C)(C)CCOC1CC2CCC1(C)C2(C)C (configuration not stated)	Kir21 block -8.2 (no result: Rce1 inh)
COc1cccc(OCCOCC(O)CN2CCN(Cc3ccc(Cl)cc3)CC2)c1 (configuration not stated)	none
Cc1ccc(S(=O)(=O)N2CCSC2c2ccco2)cc1 (configuration not stated)	Kir21 block -4.3
O=C1CCC(C(=O)Nc2ccccc2N2CCOCC2)=NN1	none
COCCn1c(N)c(N(Cc2ccccc2)C(=O)COc2ccc(F)cc2Cl)c(=O)[nH]c1=O	none (no result: FID counter, PfM18AAP inh)
O=C1ON=C(c2ccccc2)/C1=C\c1ccco1	none
O=C(CCCCCNC(=O)c1ccccc1Br)N=Nc1c(O)[nH]c2ccccc12	none
O=C(COc1ccc2ccccc2c1Br)Nc1ncn[nH]1	none
CCC(=O)N(CCC(c1ccccc1)c1ccco1)Cc1cccs1 (configuration not stated)	Kir21 block -7.4
Cc1ccc(S(=O)(=O)N2CCC(=O)N(CCOCc3cccc(Cl)c3)CC2)cc1	Kir21 block -5.5
COc1ccc(-n2nc(C(=O)NCC(=O)N3CCN(Cc4ccccc4)CC3)c3ccccc3c2=O)cc1	Rce1 inh active
Cc1ccc(C(=O)NCC(=O)OCCCOC(=O)CNC(=O)c2ccc(C)cc2)cc1	none (no result: FID counter, PfM18AAP inh)
COc1ccc(CCNc2nc(-c3ccncc3)cs2)cc1OC	none
O=Cc1[nH]c2ccccc2c1N(C(=O)CCl)c1ccc([N+](=O)[O-])cc1	Kir21 block -5.5
O=C1CCN(Cc2ccc(O)cc2)CCN1CCO	none
CSC1=NSC2=NC(=O)/C(=C\c3coc4ccccc4c3=O)C(=N)N12	none (no result: Rce1 inh, Kir21 block)
C#CCOCCOCCOCCNc1nc(N2CCN(C(=O)[C@H](Cc3cc4ccccc4[nH]3)n3cc([C@@H](N)CC(C)C)nn3)CC2)nc(N2CCN(C(=O)[C@H](Cc3cc4ccccc4[nH]3)n3cc([C@@H](N)CC(C)C)nn3)CC2)n1	FID counter 64
O=C(NNS(=O)(=O)c1ccc(Br)cc1)c1csnn1	PfM18AAP inh 30 (no result: Rce1 inh, Kir21 block)
COc1ccc(N2C3=C(CC4=C2CC(C)(C)CC4=O)C(=O)CC(C)(C)C3)cc1	Kir21 block -5.1
CCc1ccc2c(CN3CCC(C(=O)OC)CC3)cc(=O)oc2c1	none
COc1cc(C)c(Cl)cc1S(=O)(=O)NCc1ccco1	none
Cc1nc(N)sc1-c1csc(Nc2cccc(C(=O)O)c2)n1	PfM18AAP inh 29
O=C(Cn1nnc(-c2ccc([N+](=O)[O-])cc2)n1)NNC(=O)c1ccccc1	none

High-throughput results from PubChem.
